In the library only some 9% were active in any assay of this set; here they are far more common.
ALDH1A1 inh – qHTS Assay for Inhibitors of Aldehyde Dehydrogenase 1 (ALDH1A1); Purified ALDH1A1, NADH fluorescence, propionaldehyde substrate; Potency, µM (highest dose often 75.3 µM), for inactives: at the highest dose activity, negative = inhibition, hits mostly inhibitors; actives 7.3% (n = 220,000); active means well fitted inhibition curve with a large enough effect, not every such curve was filed as active; inconclusive means small, poorly fitted or top-dose-only effect, or another doubt; inactive means no such curve, though single readings can be large or run the other way;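 further: plate controls were no enzyme wells and a reference inhibitor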
KinaseGlo FLuc – Counterscreen for Luciferase (Kinase-Glo TM) Inhibition; Luciferin 4-monooxygenase (Photuris pensylvanica), Q27757; Kinase-Glo luciferase, ATP luminescence, 8 min; Potency, µM (top dose mostly 38.3 µM), inactives show at the top dose activity change, negative = inhibition, usual class: inhibitors; actives 0.28% (n = 200,000); AID 1379, 2008; further: nearly all actives have a fitted effect of over 60% in size
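Inhibition of Kinase-Glo luciferase light generation was assessed at 10 uM ATP in pH 7.2 imidazole buffer, with luminescence measured after eight minutes at ambient temperature.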
HPGD block – qHTS Assay for Inhibitors of HPGD (15-Hydroxyprostaglandin Dehydrogenase); actives 4.3% (n = 150,000); purified HPGD, NADH fluorescence kinetic, PGE2 substrate; 15-hydroxyprostaglandin dehydrogenase [NAD(+)] (Homo sapiens), P15428; Potency, µM, for the others: at the top dose activity change, negative = inhibition, most hits filed as inhibitors; active means well fitted inhibition curve with a large enough effect, not every such curve was filed as active; inconclusive means small, poorly fitted or top-dose-only effect, or another doubt; inactive means no such curve, though single readings can be large or run the other way
Target sequence (P15428 whole entry, looked up): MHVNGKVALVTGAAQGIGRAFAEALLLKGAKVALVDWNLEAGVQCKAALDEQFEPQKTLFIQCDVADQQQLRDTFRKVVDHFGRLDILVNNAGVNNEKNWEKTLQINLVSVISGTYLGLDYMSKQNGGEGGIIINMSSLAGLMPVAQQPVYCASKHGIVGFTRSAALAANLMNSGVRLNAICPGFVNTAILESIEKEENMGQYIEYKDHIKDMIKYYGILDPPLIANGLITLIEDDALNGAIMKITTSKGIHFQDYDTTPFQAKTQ
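20 nM HPGD preincubated 15 min at room temperature with compound in 50 mM Tris-HCl pH 8, 0.01% Tween 20. Started with 1 mM NAD+ and 30 uM prostaglandin E2; NADH fluorescence (360/450 nm) read 5 times over 30-s intervals, last minus first.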
IMPase Li inh – qHTS Assay for Identifying the Cell-Membrane Permeable IMPase Inhibitors: Potentiation with Lithium; CHO-M1 cells, IP1 TR-FRET (IP-One), carbachol + lithium; Potency, µM (top dose mostly 59.4 µM), for inactives: top-dose activity, negative = IMPase inhibition, usual class: inhibitors; actives 0.35% (n = 210,000);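 further: IP1 builds up when IMPase is blocked and the TR-FRET signal falls; plate controls were basal vehicle for no effect and high inhibitor control for full effect; nearly all actives have a fitted effect of over 50% in size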
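Steps: plate 2000 CHO-M1 cells per well and culture 16–30 h; add compound and lithium; incubate 30 min, 37C; add d2-IP1 tracer and Eu cryptate anti-IP1 antibody in lysis buffer; read after 10 min at room temperature.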
LMNA splice mod – qHTS Assay for Modulators of Lamin A Splicing; HeLa LMNA splicing GFP/RFP minigene ratio, 48 h; Potency, µM (series often up to 46.1 µM), without a hit: at the highest dose ratio change, negative = inhibition, hits mostly inhibitors; actives 0.01% (n = 200,000); AID 1487, 2009; active means well fitted inhibition curve with a large enough effect in the signal ratio, with a control signal flat, not every such curve was filed as active; inconclusive means small, poorly fitted or top-dose-only effect, or effect the other way, or a change in a side signal; the % refers to the signal ratio
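S3 HeLa cells stably expressing lamin A-EGFP splicing minigene plus DsRed2, 600 cells/well, 48 h compound exposure at 37C. Laser-scanning cytometry; analysed as GFP (500-530 nm)/RFP (575-640 nm) total intensity ratio; 0.5% DMSO vehicle.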
Active calls of the source: *; ! = not confirmed by another sample; [ ] = another dose, or the depositor's remark. Unless noted, the call rests on the fitted dose curve; in most records, active means well fitted curve in the direction sought with a large enough effect; inconclusive means small, poorly fitted or top-dose-only effect, or another doubt; inactive means no such curve, though single readings can be large; an effect the other way counts as inactive or inconclusive. Unless noted, on the % scale 0 is the no-effect control and ±100 the full control effect; potency means the concentration at half of the fitted maximal effect.

Screening Cc1ccc(C)n1-c1ccc(C(=O)N/N=C/c2ccncc2)cc1 returned ALDH1A1 inh 18µM*, KinaseGlo FLuc -3%, IMPase Li inh 0% and LMNA splice mod 2%[46 µM].
`O=C1CC(c2nc(-c3ccc(Cl)cc3)no2)CN1c1ccc2c(c1)OCCO2` (stereo not given) gave LMNA splice mod -22%[46 µM].
Screening CCCCn1c(SCC2CCCO2)nc2cc(S(N)(=O)=O)ccc21 (stereo not given) returned ALDH1A1 inh -4%, KinaseGlo FLuc -3%, HPGD block -1%, IMPase Li inh 23%[38.3 µM] and LMNA splice mod 25%.
For NS(=O)(=O)c1ccc(O)c(N2C(=O)c3cccc4c(C(=O)c5ccccc5)ccc(c34)C2=O)c1 the results were ALDH1A1 inh -10%, KinaseGlo FLuc -4%, IMPase Li inh -3% and LMNA splice mod -12%[9.22 µM].
Screening O=S(=O)(Oc1ccccc1N1CCCCC1)c1ccccc1 returned ALDH1A1 inh -1% and LMNA splice mod 15%[46 µM].
For CCCn1c(SCC(=O)N2c3ccccc3CCc3ccccc32)nc2c1c(=O)n(C)c(=O)n2C the results were ALDH1A1 inh 11µM*, KinaseGlo FLuc -3%, HPGD block -13%, IMPase Li inh 22%[38.3 µM] and LMNA splice mod -8%.
Screening CC(=O)OC/C=C(C)/C=C/C=C(C)/C=C/C1=C(C)CCCC1(C)C returned ALDH1A1 inh 22µM*!, KinaseGlo FLuc 2%[39.9 µM], HPGD block -6% and IMPase Li inh -3%.
Screening O=C(CNCCc1ccccc1)N1CCc2ccccc2C1 returned ALDH1A1 inh inconclusive, KinaseGlo FLuc 2%, IMPase Li inh 2% and LMNA splice mod -14%[9.22 µM].
Cc1ccc(C(=O)C2=C(O)C(=O)N(Cc3ccccc3)C2c2cccnc2)o1 (stereo not given) was read as ALDH1A1 inh -5%, KinaseGlo FLuc -1%, HPGD block -12%, IMPase Li inh 10µM* and LMNA splice mod inconclusive.
Cc1ccccc1OCC(=O)O/N=C(\N)Cc1cccs1 was read as ALDH1A1 inh 7.1µM*, KinaseGlo FLuc 0%, HPGD block -15%, IMPase Li inh 22%[38.3 µM] and LMNA splice mod 7%[0.0737 µM].
`CC1CCCC(=C\c2ccccc2)/C1=N/O` (stereo not given) gave ALDH1A1 inh -8%, KinaseGlo FLuc -6%, HPGD block 3.2µM*, IMPase Li inh -3% and LMNA splice mod -1%.
`CCSc1nc2c(c(=O)[nH]c(=O)n2C)n1C/C=C(/C)Cl` gave ALDH1A1 inh 14µM*, KinaseGlo FLuc -6%, HPGD block inconclusive, IMPase Li inh 25%[38.3 µM] and LMNA splice mod 3%.
N#C/C(=C\c1cccs1)C(=O)c1ccccc1Cl was read as ALDH1A1 inh 22µM*.
Screening O=c1cc(N2CCCCC2)[nH]c(=O)n1C1CCCCC1 returned ALDH1A1 inh inconclusive and IMPase Li inh 1%.
Cc1cnn2c(C3CC3)ccnc12 was read as ALDH1A1 inh -1%, KinaseGlo FLuc 0%, IMPase Li inh 0% and LMNA splice mod 40%[46 µM].
`COc1ccc(CC(=O)Nc2cccc(-c3nnc(-c4ccccc4)o3)c2)cc1OC` gave ALDH1A1 inh inconclusive, KinaseGlo FLuc -2%, HPGD block -27%, IMPase Li inh 42%[38.3 µM] and LMNA splice mod inconclusive.
For CCOC(=O)Cc1csc(NC(=O)c2cc3c(s2)CCCC3)n1 the results were ALDH1A1 inh inconclusive, KinaseGlo FLuc 7%, HPGD block -8%, IMPase Li inh -7%[38.3 µM] and LMNA splice mod 8%.
CC(=O)N1CCC(N(C(=O)Nc2c(F)cccc2F)C(C)C)CC1 was read as ALDH1A1 inh 27%, KinaseGlo FLuc 1%, HPGD block -7%, IMPase Li inh -3%[38.3 µM] and LMNA splice mod -11%[46 µM].
Cc1[nH]n(-c2ccccc2)c(=S)c1C=NCCCN=Cc1c(C)[nH]n(-c2ccccc2)c1=S was read as ALDH1A1 inh 4µM*, KinaseGlo FLuc 4%, HPGD block 28µM*, IMPase Li inh 3% and LMNA splice mod inconclusive.
`O=C(CSc1nnc(NC2CCCCC2)s1)Nc1ccc(N2CCOCC2)cc1` gave ALDH1A1 inh inconclusive, KinaseGlo FLuc -11%, HPGD block -11%, IMPase Li inh -3%[38.3 µM] and LMNA splice mod 14%.
Screening COc1ccc(CNC(=O)CN(C2CCCCC2)S(C)(=O)=O)cc1 returned ALDH1A1 inh inconclusive, KinaseGlo FLuc -2%, HPGD block -2%, IMPase Li inh 7% and LMNA splice mod 2%.
`COC(=O)CCn1c(C)cc(C(=O)COc2ccccc2C(N)=O)c1C` gave ALDH1A1 inh 7%, KinaseGlo FLuc -3%, IMPase Li inh 27% and LMNA splice mod -13%[46 µM].
Cc1ccc(CNC(=O)C2CCC(CNS(=O)(=O)c3ccc(C)cc3)CC2)cc1 (stereo not given) was read as LMNA splice mod -1%[46 µM].
For Cc1ncoc1C(=O)N1CCCC(C(=O)c2ccc(C(F)(F)F)cc2)C1 (stereo not given) the results were ALDH1A1 inh 16µM*, KinaseGlo FLuc 0% and IMPase Li inh 2%.
Screening Cc1cccc(S(=O)(=O)Nc2cccc(-c3cn4ccsc4n3)c2)c1 returned ALDH1A1 inh 10µM*, KinaseGlo FLuc -6%, HPGD block -23%, IMPase Li inh 5%[38.3 µM] and LMNA splice mod inconclusive.
For CCCc1cc(=O)[nH]c(SCc2cc(Cl)ccc2OC(F)F)n1 the results were ALDH1A1 inh -1%, KinaseGlo FLuc 1%, HPGD block 14µM*, IMPase Li inh -8%[38.3 µM] and LMNA splice mod 5%.
Screening Cc1ccc(C(=O)[C@@H]2[C@H]3C4COC(O4)C(=O)[C@@H]3[C@H]3C=Cc4ccccc4N32)cc1 (stereo not given in full) returned ALDH1A1 inh inconclusive, KinaseGlo FLuc -1%, HPGD block -18% and IMPase Li inh 7%.
`Cc1ccc(S(=O)(=O)NCCc2csc(-c3cccc(F)c3)n2)cc1` gave LMNA splice mod -2%[46 µM].
`COC(=O)[C@H]1O[C@@H](c2cc(OC)c(C)c(OC)c2O)[C@H](C)[C@@H](O)[C@H]1C` gave ALDH1A1 inh 14%, KinaseGlo FLuc 1%, HPGD block -8% and IMPase Li inh 16%.
For NC(=O)c1c(NC(=O)C2CCCO2)sc2c1CCC2 (stereo not given) the results were ALDH1A1 inh 22µM*, KinaseGlo FLuc -4%, HPGD block -8%, IMPase Li inh 0%[38.3 µM] and LMNA splice mod 12%.
For CCc1c(C)sc(NC(=O)c2noc(C)c2[N+](=O)[O-])c1C#N the results were ALDH1A1 inh 18µM*, KinaseGlo FLuc 2%, IMPase Li inh -6% and LMNA splice mod -6%[46 µM].

Bioassay records deposited in PubChem BioAssay by National Center for Advancing Translational Sciences (NCATS).
